This is an account of results in PubChem BioAssay (NCI).

The nature of experiment [1]: NCI Yeast Anticancer Drug Screen. Data for the rad50 strain (AID 155).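 Further: 0% = growth of vehicle-only cultures of the same strain.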 To be noted: S. cerevisiae rad50 strain growth inhibition; at 50.0 µM; active compounds read high. The method in brief:
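Cells are treated with compound, grown, and their growth is then scored against vehicle-only cultures of the same repair-deficient yeast strain.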

The nature of experiment [2]: NCI Yeast Anticancer Drug Screen. Data for the mec2-1 strain (AID 157). As to conditions: S. cerevisiae mec2-1 strain, at 50.0 µM, active compounds read high. The method in brief:
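Each compound was tested on mec2-1 yeast, a strain altered in DNA damage repair or cell cycle control. Growth inhibition is reported relative to vehicle.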

The nature of experiment [3]: NCI Yeast Anticancer Drug Screen. Data for the sgs1 mgt1 strain (AID 161).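 Further: 0% = growth of cultures given vehicle only.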 To be noted: S. cerevisiae sgs1 mgt1 strain, at 50.0 µM, active compounds read high. The method in brief: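 Genetically altered yeast, compound exposure, growth inhibition relative to vehicle.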
The nature of experiment [4]: NCI Yeast Anticancer Drug Screen. Data for the cln2 rad14 strain (AID 165).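 Further: 0% = growth equal to vehicle treated cultures.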 To be noted: S. cerevisiae cln2 rad14 strain, at 50.0 µM, active compounds read high. Summed up:
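Test compounds were added to cln2 rad14 yeast cultures; inhibition of growth was then determined by comparison with vehicle treatment.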

Experiment [5] in a line: NCI Yeast Anticancer Drug Screen. Data for the bub3 strain (AID 167). As to conditions: S. cerevisiae bub3 mutant strain, at 50.0 µM, active compounds read high. Summed up:
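Part of a panel of yeast mutants defective in DNA damage repair or cell cycle regulation. Each strain is grown with compound, and inhibition is calculated relative to solvent-treated cultures.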

Experiment [6] can be described thus: NCI Yeast Anticancer Drug Screen. Data for the mlh1 rad18 strain (AID 175). As to conditions: S. cerevisiae mlh1 rad18 strain growth inhibition; at 50.0 µM; active compounds read high. Summed up: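 Inhibition values reflect reduced growth of mutant yeast versus vehicle-treated controls following compound exposure; the mutations affect DNA damage repair.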

Compounds without any hit were thinned out: in the full panel of roughly 79,000, 15% have a hit. Unmarked numbers belong to inactive results. Calls of active or inactive are those of the source. No stated cut-off is given here; in the data, active means growth inhibition above about 70%; inactive means the rest.

As for `Nc1ccc2cn[nH]c2c1`, the growth inhibition is 3.5% in experiment [1]; -11.6% in experiment [2]; -6.95% in experiment [3]; -10.4% in experiment [4]; 5.8% in experiment [5]; -2% in experiment [6].
On to `Cc1ccc(S(=O)(=O)Oc2cccc(Br)c2)cc1`, for which the growth inhibition in experiment [1] was 8.25%; in experiment [2], -1.25%; in experiment [3], 21.9%; in experiment [4], -17.4%; in experiment [5], -1.1%; in experiment [6], 7.55%.
Take `Cc1ccc(CNC(=S)NC2CCCCC2)cc1C`: the growth inhibition was 87.6% (active) in experiment [1]; 96% (active) in experiment [2]; 94.2% (active) in experiment [3]; 83.5% (active) in experiment [4]; 90% (active) in experiment [5]; 96.3% (active) in experiment [6].
Turning to `CNC(=O)OCc1nc(SC)n(Cc2ccccc2)c1COC(=O)NC`, the growth inhibition in experiment [1] was 15.3%; in experiment [2], 5.9%; in experiment [3] it was 11.2%; in experiment [4], -1.1%; in experiment [5], -1.55%; in experiment [6] it was 18.5%.
Take `CCOC(=O)c1nc2c(n(O)c1=N)CCC/C2=N\O`: the growth inhibition is 4.1% in experiment [1]; -1.6% in experiment [2]; -8.8% in experiment [3]; 14.2% in experiment [4]; 3.8% in experiment [5]; 5.45% in experiment [6].
For `CC(=O)NC(C)Cc1ccc(C(=O)O)cc1` (stereo not given), the growth inhibition in experiment [1] was 13.9%; in experiment [2] it was -6.25%; in experiment [3], -8.5%; in experiment [4], -36.4%; in experiment [5] it was -4.5%; in experiment [6], 12.6%.
For `C=C1OC(C2CCCCC2)=C(C(=O)OCC)C1C` (stereo not given), the growth inhibition is -9.6% in experiment [1]; -17.2% in experiment [2]; -39% in experiment [3]; -21.1% in experiment [4]; 1.9% in experiment [5]; -9.45% in experiment [6].
As to `CC1OC(n2ccc3ccc([N+](=O)[O-])cc32)C(O)C(O)C1O` (stereo not given), the growth inhibition in experiment [1] is -5.2%; in experiment [2], -3.85%; in experiment [3], -32.7%; in experiment [4], -12.2%; in experiment [5] it was -27.8%; in experiment [6], -21.4%.
On to `COCCN(C(=O)c1ccccc1)C1CCC2(SCCS2)c2[nH]c3ccccc3c21` (stereo not given), for which the growth inhibition in experiment [1] was 16.1%; in experiment [2] it was 14.6%; in experiment [3] it was 3.75%; in experiment [4] it was -35.2%; in experiment [5], -1.75%; in experiment [6], 41%.
For the compound `CCCCCCOC(=O)c1ccccc1Cl`, the growth inhibition in experiment [1] was 5.75%; in experiment [2], 9.35%; in experiment [3] it was -3.05%; in experiment [4] it was -16.9%; in experiment [5] it was 26.4%; in experiment [6], 34.2%.
For `Cc1ccc(N(C(=O)Nc2ccc(F)c(Cl)c2)C2=NCC(C)S2)cc1` (stereo not given), the growth inhibition in experiment [1] is -57.5%; in experiment [2], -14.4%; in experiment [3], -45%; in experiment [4], -13.7%; in experiment [5] it was -5.05%; in experiment [6], -51.4%.
With `O=C(N=Nc1c(O)[nH]c2c(Cl)cc(Cl)cc12)C(=O)Nc1cccc(C(F)(F)F)c1`, the growth inhibition is -8.85% in experiment [1]; -14% in experiment [2]; -24.6% in experiment [3]; 13.8% in experiment [4]; -23.8% in experiment [5]; -14% in experiment [6].
`NC(=O)NC(N)=O`: the growth inhibition in experiment [1] is 13.3%; in experiment [2], -10.4%; in experiment [3], -9.95%; in experiment [4] it was -34.1%; in experiment [5], 18.9%; in experiment [6] it was 21.9%.
On to `CC(=O)OCN(C)N=Nc1ccc([N+](=O)[O-])cc1`, for which the growth inhibition is 28% in experiment [1]; 10.5% in experiment [2]; 25.8% in experiment [3]; 6.15% in experiment [4]; 10.6% in experiment [5]; 22.6% in experiment [6].
In the case of `NCC(=O)c1cc2ccccc2[n+]([O-])c1`, the growth inhibition in experiment [1] is 1.6%; in experiment [2] it was -4.45%; in experiment [3] it was 1.8%; in experiment [4] it was -51.2%; in experiment [5] it was -8.5%; in experiment [6], -14.4%.
As for `O=C(NC(=O)C1CCC(=O)N1Cc1ccccc1)NC1CCC(=O)N1Cc1ccccc1` (stereo not given), the growth inhibition in experiment [1] was 3.35%; in experiment [2], 3.1%; in experiment [3], -26.1%; in experiment [4], 1.8%; in experiment [5] it was 0.85%; in experiment [6], 17.2%.
For the compound `O=C(O)c1cccc(O)c1C(=O)O`, the growth inhibition in experiment [1] is 29.2%; in experiment [2], -3.4%; in experiment [3] it was 21.9%; in experiment [4], 21.2%; in experiment [5], 0.75%; in experiment [6], 33.9%.
In the case of `CCOC(=O)c1cnc2cc(C)cc(C)c2c1Nc1ccc2c(c1)OCO2`, the growth inhibition in experiment [1] was -8.15%; in experiment [2], -4.65%; in experiment [3] it was -12.3%; in experiment [4], -36%; in experiment [5] it was 5.45%; in experiment [6] it was -2.9%.
For the compound `Cn1c(=O)c2c(n(C)c1=O)n1c(=O)c3ccccc3nc1n2C`, the growth inhibition in experiment [1] was 12.9%; in experiment [2], 2.3%; in experiment [3], -15.6%; in experiment [4], -7.1%; in experiment [5], -7.3%; in experiment [6], -6.55%.
Turning to `O=c1[nH]c(=O)c2nccnc2[nH]1`, the growth inhibition is 9.1% in experiment [1]; -0.6% in experiment [2]; -10.7% in experiment [3]; 0.75% in experiment [4]; 5% in experiment [5]; 5.1% in experiment [6].
